# Screening results as filed in PubChem.
# Hits are enriched below; roughly 2.9% of the tested compounds scored in any of these assays.
# PI5P4Ka inh = PI5P4K alpha (human) kinase inhibition; P48426; PI5P4Kalpha enzyme, ADP-Glo luminescence, 60 min; stronger effect = lower value; max response, %; 330,000 compounds, 1.2% hits; active = max response of -50% or lower; inconclusive = between -30% and -50%; inactive = -30% or higher; also: value at the top dose of about 77 µM
#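 Luminescence from ADP-Glo served as readout of PI5P4Kalpha activity in a qHTS format. Reaction: enzyme, substrate, compound, ATP at 5 microM final, 60 min at RT.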
# Pol iota inh = blocks human DNA polymerase iota activity; Potency, µM (highest dose often 115 µM), usual class: inhibitors; Pol iota fluorescent replication assay, 10 min; 390,000 compounds, 1% hits; Q9UNA4
#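 Pol iota at 10 nM preincubated 15 min with compounds at room temperature; reaction started with fluorescent substrate, 50 nM final. Fluorescence read kinetically at 0 and 10 min; buffer-only wells as negative control.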
# POLH inh = inhibitors of human DNA polymerase eta; Q9Y253; recombinant Pol eta, fluorescent DNA replication assay; Potency, µM (highest dose often 114 µM), usual class: inhibitors; 390,000 compounds, 1.2% hits; AID 588591
# Target sequence (Q9Y253 whole entry, looked up): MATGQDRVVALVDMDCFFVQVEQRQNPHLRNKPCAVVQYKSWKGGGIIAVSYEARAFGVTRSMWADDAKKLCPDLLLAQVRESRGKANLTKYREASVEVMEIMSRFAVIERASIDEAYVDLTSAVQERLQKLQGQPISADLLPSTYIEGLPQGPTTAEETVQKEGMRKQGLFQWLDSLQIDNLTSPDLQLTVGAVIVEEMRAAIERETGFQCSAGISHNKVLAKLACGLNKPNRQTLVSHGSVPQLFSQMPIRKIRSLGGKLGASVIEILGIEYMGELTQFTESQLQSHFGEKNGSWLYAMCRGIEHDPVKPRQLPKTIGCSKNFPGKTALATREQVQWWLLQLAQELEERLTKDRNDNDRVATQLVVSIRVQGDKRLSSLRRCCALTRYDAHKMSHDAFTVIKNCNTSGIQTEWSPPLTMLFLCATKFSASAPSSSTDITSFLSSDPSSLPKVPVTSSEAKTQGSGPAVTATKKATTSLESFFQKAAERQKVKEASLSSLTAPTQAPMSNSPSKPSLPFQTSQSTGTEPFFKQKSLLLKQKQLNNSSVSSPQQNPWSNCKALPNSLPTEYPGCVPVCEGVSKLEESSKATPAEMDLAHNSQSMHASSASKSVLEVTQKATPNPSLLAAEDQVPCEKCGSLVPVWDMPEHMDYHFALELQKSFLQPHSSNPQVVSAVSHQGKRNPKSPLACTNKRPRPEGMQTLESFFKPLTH
#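 Pol eta at 10 nM preincubated with compounds 15 min at room temperature; reaction started with fluorescent substrate (50 nM final) and read kinetically at 0 and 10 min.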
# ALOX12 inh = inhibitors of human 12S-lipoxygenase ALOX12; AID 1671190; Potency, µM (top dose mostly 108 µM), actives largely listed as inhibitors; purified 12hLO, xylenol orange hydroperoxide absorbance; P18054; 580,000 compounds, 1.1% hits
#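 Purified human 12hLO at 150 nM in 25 mM Hepes, 0.01% Triton X-100, pH 7.0, preincubated 15 min at room temperature with compound. Reaction started with 40 uM arachidonic acid, 30 min at room temperature. Hydroperoxide measured by Fe-xylenol orange, 573/405 nm absorbance ratio.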
# POLK inh = inhibitors of human DNA polymerase kappa | 400,000 compounds, 0.53% hits | purified Pol kappa, fluorescent DNA synthesis assay, 10 min | Potency, µM (top dose mostly 107 µM), most hits filed as inhibitors | Q9UBT6
#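 Readout: fluorescence, taken kinetically at 0 and 10 min. Conditions: 10 nM Pol kappa, 15 min RT compound preincubation, 50 nM substrate final. Controls: enzyme-free buffer wells.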
# Pol beta inh = blocks human DNA polymerase beta activity. Pol beta primer extension/strand displacement, fluorescence kinetic. P06746. Potency, µM (top dose mostly 114 µM), most hits filed as inhibitors. 340,000 compounds, 1.3% hits. AID 485314
#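 Kinetic readout of DNA synthesis with strand displacement by Pol beta. Compound and 10 nM enzyme sit 15 min at room temperature; 50 nM substrate starts the reaction, read immediately and at 10 min.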
# A number is an active result; i = inactive; ? = inconclusive; nt = not tested or not shown; ! = not active in a repeat; [ ] = remark or other dose. Unless noted, calls follow the shape of the dose curve; as a rule, active = well fitted inhibition curve with a large enough effect; inconclusive = small, poorly fitted or top-dose-only effect, or another doubt; inactive = no such curve, though single readings can be large or run the other way.
SMILES,PI5P4Ka inh,Pol iota inh,POLH inh,ALOX12 inh,POLK inh,Pol beta inh
Oc1cc2ccccc2cc1-c1n[nH]c(=S)o1,-73.3,?,i,i,i,?
COC(=O)/C=C1\SC(=Nc2ccc(OC)cc2)NC1=O,i,i,i,i,i,i
COc1cc(N)c2ncccc2c1SC,i,nt,i,i,nt,nt
CCCCNC(=O)CCC(=O)NNc1nc2ccccc2c2nc(-c3ccccc3)nn12,i,i,i,i,i,89µM!
COCCN1C(=O)CO[C@H]2CN(c3ncccn3)C[C@H]21,nt,nt,nt,50µM,nt,nt
Cc1oc(C)c(C(=O)OCc2ccc(C#N)cc2)c1C,nt,nt,nt,i,nt,nt
Cc1ccccc1OC(=O)C(c1ccccc1)c1ccccc1,nt,nt,nt,i,nt,nt
COc1cc2c(cc1OC)CN(C(=O)/C=C/c1ccc([N+](=O)[O-])cc1)CC2,i,i,i,14.1µM,i,i
O=C1CC(c2ccc(OCc3ccc(Cl)cc3)cc2)c2c(nc(-c3ccccc3)[nH]c2=O)N1 (configuration not stated),nt,nt,nt,i,nt,nt
COc1ccc(C(=O)NC(=S)NCCc2ccccc2)cc1,i,i,i,16µM,i,i
Cc1cc(OCCN2CCC(Cc3ccccc3)CC2)ccc1[N+](=O)[O-],i,i,i,6.3µM,i,i
O=C(N/N=C\c1ccc(-c2ccc([N+](=O)[O-])cc2)o1)c1ccc2c(c1)OCO2,i,i,i,i,i,i
COCCn1c(=O)c2c(nc(-n3nc(C)c(C)c3C)n2Cc2ccc(F)cc2)n(C)c1=O,nt,nt,nt,i,nt,nt
Cc1ccc(-c2c(C)sc3nc[nH]c(=O)c23)cc1C,i,i,i,i,i,i
Cc1ccc(NC(=S)Nc2cccc(-c3n[nH]c(=S)o3)c2)cc1,-68.1,i,i,i,i,i
COc1ccc(C(=O)Nc2ccc(-c3n[nH]c(=S)o3)cc2)cc1,-55.1,?,i,?,i,i
O=C(CN1CCN(Cc2ccc3c(c2)OCO3)CC1)N1c2ccccc2Sc2ccccc21,nt,nt,nt,0.79µM,i[19.4 µM],nt
CCOC(=O)C1=C(C)NC(=O)CC1c1ccccc1 (configuration not stated),i,i,i,i,i,i
Fc1cccc(Cl)c1CN1CCc2ccccc2C1,nt,nt,nt,i,nt,nt
CCN1CCC(N(Cc2ccco2)C(=O)Nc2cc(Cl)ccc2C(=O)OC)CC1,nt,nt,nt,6.3µM,nt,nt
COc1cccc(NC(=O)CCc2c(C)c3ccc(O)c(C)c3oc2=O)c1,nt,nt,nt,i,nt,nt
CN(O)/C=C/C(=O)c1ccc(Br)cc1,?,i,i,?,i,i
CCN1CCN(Cc2ccc(NC(=O)c3cc(NC(=O)c4cc(C)on4)cc(OC)c3)cc2C(F)(F)F)CC1,i,?,i,?,i,i
O=C(O)COc1ccccc1C(Nc1cccnc1)c1cc(Cl)c2cccnc2c1O (configuration not stated),-64.5,?,79.4µM,nt,?,i
COc1ccc(C2=Nn3c(nnc3-c3ccccc3F)SC2)cc1OC1CCOC1 (configuration not stated),nt,i,i,i,?,nt
SMILES,PI5P4Ka inh,Pol iota inh,POLH inh,ALOX12 inh,POLK inh,Pol beta inh
COc1cccc(/C=N/NC(=O)c2cc(-c3cccn3C)n[nH]2)c1,i,?,?,i,?,35µM
CCN1CCN(Cc2cc(=O)oc3cc(-c4ccccc4)c(O)cc23)CC1,nt,nt,nt,31.6µM,nt,nt
COc1ccc(C(=O)Nc2nc3c(s2)CCc2cc(OC)ccc2-3)cc1,nt,i,nt,?,i,i
Cc1ccc(Sc2nc(C)cc(C)n2)cc1,nt,nt,nt,i,nt,nt
COc1ccc(Cn2nccc2NC(=O)c2cc(=O)c3cc(Cl)ccc3o2)cc1,nt,nt,nt,i,nt,nt
CC1CCc2sc(C(=O)N/N=C/c3ccc(O)cc3)cc2C1 (configuration not stated),i,i,i,28.2µM,i,i
Cc1c2cnn(-c3ccccc3)c(=O)c2c(C)n1CCCC(=O)NCc1cccc(Cl)c1,nt,nt,nt,i,nt,nt
O=C(CSCn1nnc2c(=O)[nH]c(Cc3ccc(F)cc3)nc21)Nc1ccccc1,nt,i,i,i,i,i
C#CCOCCOCCOCCNc1nc(N2CCN(C(=O)CCCCCCCCCCNC(=O)Cn3cc(CCCCCN)nn3)CC2)nc(N2CCN(C(=O)CCCCCCCCCCNC(=O)[C@H](CO)n3cc(CCCCCN)nn3)CC2)n1,-58.3,?,i,nt,i,nt
O=C(CSc1ccc(F)cc1)N1CCN(S(=O)(=O)c2ccccc2)CC1,i,i,i,i,i,i
Nn1cnnc1N/N=C/c1ccc(Cl)c([N+](=O)[O-])c1,i,3.16µM,i,i,i,?
Nc1nnc(-c2cc3c(ccc4ccccc43)oc2=O)s1,nt,nt,nt,nt,nt,22µM
CCNc1ncc2nc(CCc3ccccc3)c(=O)n(C[C@H]3CCCO3)c2n1,nt,nt,nt,7.1µM,i,nt
COC1=CC(=Cc2c(N)n3nc(CC(=O)N4CCCCC4)sc3nc2=O)C=C(OC)C1=O,-58,?,56µM,i,?,i
O=C(Cn1cc(S(=O)(=O)N2CCCC2)c(S(=O)(=O)N2CCCC2)c1)Nc1ccc(F)cc1,nt,i,i,i,i,i
CN(Cc1ccccc1)S(=O)(=O)c1ccc(NC(=S)NC(=O)C2CCCCC2)cc1,i,i,i,18µM,i,i
CC(C)[C@H](NC(=O)[C@@H]1CSC2c3ccccc3C(=O)N21)C(=O)NCc1ccco1 (some centres not stated),i,i,i,?,i,i
Cc1ccc(N2CC(C(=O)N3CCN(c4ccccn4)CC3)CC2=O)cc1 (configuration not stated),i,?,50µM,i,?,nt
Nc1c(Br)cc2c([nH]c(=O)c3ccccc32)c1Br,-66,?,?,i,i,nt
Cc1cccc(CN2CCN(S(=O)(=O)c3cn(C)nc3C)CC2)c1,nt,nt,nt,i,nt,nt
N=C1C(c2nc3ccccc3[nH]2)=C(O)CN1c1ccc(CC(=O)O)cc1,nt,?,79.4µM,i,i,i
COc1ccc(-c2nc(-c3ccccc3)c(-c3cccs3)[nH]2)cc1OC,nt,i,i,i,i,i
COc1cccc(CNC(=O)Cn2ncc3ccc(OC)c(OC)c3c2=O)c1,nt,nt,nt,i,nt,nt
CCSc1nnc(-c2nn(C)c3c2CN(S(=O)(=O)c2ccc(OC)cc2)CC3)n1C,nt,nt,nt,i,nt,nt
Cc1cccc(CSc2nnc(C3CCN(C(=O)OC(C)(C)C)CC3)o2)c1,nt,nt,nt,i,nt,nt
SMILES,PI5P4Ka inh,Pol iota inh,POLH inh,ALOX12 inh,POLK inh,Pol beta inh
COc1ccc(/C=N/N2C(=O)CSC2=S)cc1,nt,?,i,?,i,i
O=C(Oc1cc(-c2ccccc2)no1)c1ccc(Cl)cc1,i,i,i,32µM,i,i
O=C1c2cccc3c(O)ccc(c23)C(=O)N1Cc1ccco1,?,20µM,32µM,?,?,?
CCOc1ccc(C(=O)NC(=S)Nc2ccc(N3CCC(C)CC3)cc2)cc1[N+](=O)[O-],i,i,i,i,i,i
COc1ccc2nc(C)cc(SCC(=O)N/N=C/c3cccc4ccccc34)c2c1,nt,i,?,i,i,i
CCN=c1scc(C)n1/N=C/c1cc(Br)c(O)c(Br)c1,?,i,?,25.1µM,i,?
O=C(Nc1ccc2c(N3CCCC3)ncnc2c1)c1ccccc1Br,nt,nt,nt,i,nt,nt
